ALR inh: blocks human ALR sulfhydryl oxidase activity; inhibition, % (no concentration beside the values); P55789; purified ALR, DTT oxidation, H2O2 HRP-luminol luminescence; actives 3.8% (n = 290,000);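 active = mean replicate inhibition above about 79%, with every replicate also reaching it, limit read from the data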
Target sequence (P55789 whole entry, looked up): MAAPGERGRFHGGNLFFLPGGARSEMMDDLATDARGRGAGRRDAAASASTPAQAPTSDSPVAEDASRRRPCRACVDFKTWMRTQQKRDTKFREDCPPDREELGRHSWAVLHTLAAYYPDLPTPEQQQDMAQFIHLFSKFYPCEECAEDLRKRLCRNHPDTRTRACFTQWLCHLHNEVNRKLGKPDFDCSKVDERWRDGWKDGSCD
GASC-1 inh: human JMJD2C demethylase inhibition; GST-JMJD2C(1-420) H3K9me3 demethylation, DELFIA europium; inhibition, % at 2.35 µM; actives 0.069% (n = 330,000); AID 2099;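 active = more than half of a compound's replicate wells show inhibition beyond 50%, single wells judged on their own value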;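 also: signal counts dimethyl H3K9 product captured on neutravidin plate; 0% = median of DMSO wells and 100% = 0.3 times that DMSO median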
Target sequence (Q9H3R0 1-420 limits assumed): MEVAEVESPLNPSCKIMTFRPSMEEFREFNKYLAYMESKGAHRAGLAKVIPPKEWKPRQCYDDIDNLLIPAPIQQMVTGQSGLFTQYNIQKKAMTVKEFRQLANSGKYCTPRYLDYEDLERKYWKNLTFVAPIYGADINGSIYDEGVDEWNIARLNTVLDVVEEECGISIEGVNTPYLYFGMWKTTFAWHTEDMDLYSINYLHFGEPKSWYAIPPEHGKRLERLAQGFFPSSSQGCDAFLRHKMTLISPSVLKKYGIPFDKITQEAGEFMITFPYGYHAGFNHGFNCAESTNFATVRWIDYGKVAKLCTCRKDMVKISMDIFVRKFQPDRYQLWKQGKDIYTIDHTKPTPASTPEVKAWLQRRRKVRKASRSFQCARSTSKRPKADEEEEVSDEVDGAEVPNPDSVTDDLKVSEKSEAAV
SMARCA2 activ: activators of SMARCA2 function | MG213 cells, MMTV-luciferase reporter, dexamethasone, overnight | activation, % at 9.1 µM | actives 1% (n = 370,000); in the data active = activation above about 7.8%;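 also: 0% = vehicle wells and 100% = reference activator wells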
PfM18AAP inh: PfM18AAP enzyme inhibition; inhibition, % at 7.35 µM; actives 1.2% (n = 290,000); recombinant PfM18AAP, H-Glu-NHMec fluorogenic cleavage; AID 1822;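 active = inhibition above the campaign mean inhibition over all tested compounds plus 3 SD, cut at about 28% in these data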;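 also: 0% = plate median of test compound wells and 100% = 2 mM ZnCl2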
beta cell repl: induces beta-cell replication in MIN6 cells; proliferation, % at 10 µM; MIN6 cells proliferation, ATPlite luminescence, 48 h; cells starved in 0.2% serum; 100% = growth in 10% serum; actives 0.29% (n = 330,000); AID 2380;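 active = compounds whose signal lies at least 3.5 SD above the mean of all wells on their plate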;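 also: 0% = DMSO-treated cells in low-serum medium and 100% = 10% serum control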
Granule exo inh: lytic granule exocytosis inhibition | TALL-104 LAMP-1 surface exposure, flow cytometry; cells stimulated with thapsigargin and PMA | inhibition, % at 10 µM | actives 0.66% (n = 360,000);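 active = inhibition above about 55%, limit read from the data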
Exocytosis CP01: lytic granule exocytosis inhibition | shares compounds with Granule exo inh | TALL-104 cells, LAMP-1 externalization, flow cytometry; stimulated with PMA plus thapsigargin | inhibition, % at 10 µM | actives 11% (n = 1,500); in the data active = inhibition above about 60%;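 also: 0% = stimulated vehicle wells and 100% = unstimulated wells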
SMARCA2 act conf: SMARCA2 activation, confirmation screen | shares compounds with SMARCA2 activ | MG213 cells, MMTV-luciferase with dexamethasone, luminescence, overnight; MG213 cells expressing E1A, Rb sequestered; DMSO wells 0%, reference activator 100% | activation, % at 9.1 µM | actives 30% (n = 3,500);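 active = activation above its plate's cutoff, the mean activation of tested wells plus 3 SD, cut at about 7.9% in these data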
VP16 Luc act: activates GAL4-VP16 luciferase, flagging SMARCA2 activator hits; activation, % at 9.1 µM; actives 41% (n = 3,500); HEK293 GAL4-VP16 pG5luc reporter, luciferase luminescence; scaled: DMSO wells 0%, SAHA wells 100%; shares compounds with SMARCA2 activ; AID 686939;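 active = activation above the solvent-only control well mean plus 3 SD, averaged across control plates, cut at about 5.2% in these data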
* marks the source's active call; other numbers are inactive results; . = not tested or not shown. Sampled rows, rich in hits. Any-hit rate of the full collection: about 5.4%.

SMILES | ALR inh | GASC-1 inh | SMARCA2 activ | PfM18AAP inh | beta cell repl | Granule exo inh | Exocytosis CP01 | SMARCA2 act conf | VP16 Luc act
Cc1cc(N2CCN(c3nc(-c4ccc([N+](=O)[O-])cc4)cs3)CC2)c2ccccc2n1 | -11.9 | -6.7 | -0.1 | -5.4 | -6.8 | 66.4* | 79.5* | . | .
O=C1C(C=NCCCN2CCCC2=O)=C(O)c2ccccc21 | 0.5 | 1.9 | 8.5* | -2.8 | -0.8 | -2.0 | . | 7.1 | 5.7*
CCOC(=O)c1c(NC(=O)c2cccs2)sc2c1CCN(C(=O)OCC)C2 | -5.5 | -12.0 | 0.9 | 2.0 | -5.7 | 83.1* | 4.7 | . | .
CCCS(=O)(=O)Nc1ccc(Nc2c3ccccc3nc3ccccc23)c(OC)c1 | . | . | 15.1* | . | . | 77.6* | 88.6* | 23.6* | 2.7
O=C1CCC[C@@H]2C[C@@]3(C[C@@H]4CCN1[C@H]24)Nc1cc(Cl)ccc1NC3=NC1CCCCC1 | . | . | 0.6 | . | . | 75.5* | -11.8 | . | .
CCCCN(CCCNC(=O)CN1C(=O)COc2ccccc21)c1ccccc1 | 64.7 | 0.2 | -1.0 | 3.9 | -3.7 | -0.6 | . | . | .
Cc1[nH]c2ccccc2c1C(=O)CSC(=S)N1CCOCC1 | -24.7 | -2.6 | 0.4 | 4.7 | -2.4 | 0.7 | . | . | .
O=C(CCc1ccccc1)N[C@H]1[C@H](OC(=O)c2ccco2)CCC[C@@]12C(=O)N(Cc1ccccc1)c1ccccc12 | . | . | -0.9 | . | . | . | . | . | .
Cc1cccc(Cn2cc(CN3CC(N4CCN(CCOC(=O)c5cc6ccccc6o5)CC4)CS3(=O)=O)nn2)c1 (stereo unspecified) | . | . | -0.6 | . | . | . | . | . | .
COc1ccc(/C=C2\CCCc3c2nc2ccccc2c3C(=O)O)cc1OC | -22.3 | 3.6 | . | 2.9 | 3.6 | . | . | . | .
CN(C)CCCn1c2c3ccccc3ccc2c2oc(=O)c3ccccc3c21 | . | . | 12.3* | . | . | 56.3* | 23.3 | 54.1* | 2.7
Cc1cc2c(=O)[nH]cnc2s1 | -2.8 | 2.4 | 1.2 | -1.4 | -2.2 | 2.8 | . | . | .
C[C@H](O)[C@@H]1CN2CCc3c([nH]c4ccc(-c5ccc6c(c5)OCO6)cc34)[C@@H]2C[C@@H]1N(C)C(=O)Nc1ccc(F)cc1 | . | . | -8.2 | . | . | 65.4* | 0.7 | . | .
COc1ccc(-n2sc3ccccc3c2=O)cc1 | . | . | 13.1* | . | . | 84.2* | 99.9* | 15.0* | 3.0
CCOc1ccc(-n2c(SCC(=O)Nc3cc(C)c(NC(=O)c4ccccc4)cc3OC)nnc2-c2ccncc2)cc1 | . | . | 1.1 | . | . | . | . | . | .
C[C@H](c1ccccc1)N1C[C@@H](COCc2ccccc2)Oc2cc(N3CC[C@@H](N(C)C)C3)ccc2S1(=O)=O | . | . | -2.5 | . | . | 63.0* | 12.6 | . | .
Cn1cccc1C(=O)NCCc1ccccc1 | -2.5 | 3.2 | 5.9 | 6.9 | -1.4 | -0.5 | . | . | .
CC(=O)C1=C(O)C(=O)N(c2ccc(Br)cc2)C1c1ccc(Cl)cc1 (stereo unspecified) | 56.5 | -1.4 | -0.9 | 0.9 | -1.4 | -5.6 | . | . | .
CCOc1cc(CNc2ccc(N3CCCC3)cc2)cc(Cl)c1OC | 36.4 | 3.4 | -3.5 | 10.4 | -4.6 | 2.0 | . | . | .
COc1ccc2nc(N(CCN(C)C)C(=O)c3ccc4ncsc4c3)sc2c1 | . | . | 10.3* | . | . | 75.1* | -13.2 | 12.8* | 9.4*
Fc1ccc(/C=C\c2nccc3c2[nH]c2ccccc23)cc1 | . | -1.4 | 15.6* | 9.8 | -6.5 | 83.4* | 92.8* | 4.3 | 3.0
COc1ccc2c(c1)CN1C(=O)N(Cc3ccccc3)S(=O)(=O)CC21 (stereo unspecified) | . | . | 5.8 | . | . | . | . | . | .
COc1ccc(OC)c(S(=O)(=O)N2CCC(c3cn4ccccc4n3)CC2)c1 | . | . | -3.1 | . | . | . | . | . | .
O=C(CC(Sc1ccc(Br)cc1)C(=O)O)c1ccc(F)cc1 (stereo unspecified) | . | 1.0 | 8.6* | -81.4 | -5.2 | 68.6* | -13.2 | -1.1 | 0.8
CCN(CC)CCn1c2ccccc2c2cnc(N)c(C#N)c21 | 11.4 | -4.2 | 47.4* | -2.2 | -0.3 | 0.9 | . | 70.9* | -2.5
SMILES | ALR inh | GASC-1 inh | SMARCA2 activ | PfM18AAP inh | beta cell repl | Granule exo inh | Exocytosis CP01 | SMARCA2 act conf | VP16 Luc act
Cc1cc2nc(/C=C/c3cccnc3)[nH]c2cc1C | -14.2 | 9.2 | 8.7* | 3.8 | -3.6 | 57.6* | -10.6 | 16.0* | 26.7*
CCCCC(=O)Nc1nc(C)c(-c2csc(Nc3ccccc3OC)n2)s1 | -3.2 | -0.6 | -1.0 | -0.3 | -7.0 | 57.0* | -14.3 | . | .
C[C@H](CO)N1C[C@H](C)[C@H](CN(C)C(=O)C2CCCCC2)OCc2cnnn2CCCC1=O | . | . | 4.2 | . | . | . | . | . | .
COc1ccc(C(=O)NCCN(C)C)c2nc3ccccc3cc12 | . | . | 12.4* | . | . | 73.2* | -12.9 | 95.0* | 7.3*
COC(=O)[C@]12C[C@H](CC(=O)NCc3cccc(C(F)(F)F)c3)C(=O)N(Cc3ccc(Cl)cc3Cl)C1=C[C@H](C(C)C)O[C@@H]2C1CC1 | . | . | -1.9 | . | . | . | . | . | .
Cc1ccc(/C=C\c2nccc3c2[nH]c2ccccc23)cc1 | . | -12.8 | 10.2* | -0.5 | -6.0 | 74.9* | 4.4 | 7.6 | 8.1*
COc1ccc(C2CC(=O)C(c3cccc(Cl)c3)=CN2Cc2ccccc2)cc1 (stereo unspecified) | . | . | -1.9 | . | . | . | . | . | .
COc1ccc(CCN2CCCC(CN(C)Cc3cccc(OC)c3)C2)cc1 (stereo unspecified) | . | -1.9 | 3.0 | 6.3 | -0.9 | 56.2* | -14.4 | . | .
CCOC(=O)c1ccc(NC(=O)CSc2nc(=O)n(CCN3CCOCC3)c3c2CCC3)cc1 | . | 24.5 | -1.7 | . | 1.4 | -1.0 | . | . | .
CCN(CC)CCN1C(=O)C(=O)/C(=C(/O)c2cnn(-c3ccccc3)c2C)C1c1ccc(C)o1 (stereo unspecified) | 2.3 | -1.1 | 12.2* | -13.1 | -0.4 | 1.3 | . | 6.2 | 3.0
Cc1cccc(OCCOC(=O)c2c(-c3ccccc3)noc2C)c1 | . | 11.2 | -3.0 | -2.6 | -6.2 | 75.0* | -8.9 | . | .
Cc1ccc(S(=O)(=O)N2CCN(C(=S)NCc3ccc4c(c3)OCO4)CC2)cc1 | -15.0 | -3.0 | -0.2 | 5.4 | -1.9 | 74.9* | -3.8 | . | .
COC(=O)[C@]12C[C@H](CC(=O)N3CCCC3)C(=O)N(Cc3ccc(Cl)cc3Cl)C1=C[C@H](C1CCCC1)O[C@@H]2C | . | . | -2.0 | . | . | . | . | . | .
C=CCn1c(-c2cccc(S(=O)(=O)N3CCOCC3)c2)n[nH]c1=S | . | . | -2.0 | . | -2.5 | -1.2 | . | . | .
COc1ccc(-c2cc(-c3n[nH]c(=S)n3-c3cccc4ccccc34)[nH]n2)cc1 | 31.7 | -1.3 | 1.3 | -1.6 | -2.6 | 2.9 | . | . | .
CCOC(=O)c1nc2sc(C)c(C)c2c(=O)[nH]1 | -8.4 | -2.8 | -1.8 | 1.0 | -2.8 | 0.6 | . | . | .
Cc1ccc2oc(C(=O)Nc3cc(C)on3)c(C)c2c1 | -0.9 | 3.4 | 9.4* | . | -3.9 | -5.6 | . | 8.2* | 8.0*
OC(COc1ccccc1)CN1CCN(C(c2ccccc2)c2ccccc2)CC1 (stereo unspecified) | -2.9 | 1.7 | -2.9 | 4.0 | -3.0 | 18.3 | . | . | .
